# Assay results as given in paper PMC7862700, “An all-to-all approach to the identification of sequence-specific readers for epigenetic DNA modifications on cytosine”.
# Experiments:
# Experiment in all cases: DAPPL (digital affinity profiling via proximity ligation, sequencing); 10 mM Tris-HCl pH 7.5, 50 mM NaCl, 1 mM DTT, 4% glycerol, room temperature, 30 min; GST-TFs on glutathione beads, 16-mer random dsDNA library, 0.1% formaldehyde crosslink after washing; high values mean tight binding
# FEV = molecular target: T1, FEV (Homo sapiens, UniProt Q99581 1-238); details: protein: recombinant; tags: N-terminal GST; dsDNA, one strand shown
# T1 sequence: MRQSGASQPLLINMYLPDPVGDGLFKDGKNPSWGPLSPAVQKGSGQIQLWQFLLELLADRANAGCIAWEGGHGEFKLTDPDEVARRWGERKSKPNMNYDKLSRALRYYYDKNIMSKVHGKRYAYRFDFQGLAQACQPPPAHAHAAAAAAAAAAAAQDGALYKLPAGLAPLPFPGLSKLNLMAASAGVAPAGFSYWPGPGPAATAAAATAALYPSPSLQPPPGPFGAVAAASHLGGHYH
# Outline: (§1)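 The binding signal reported is, for every hexamer, its read frequency for a factor over its read frequency for the tag-only sample. Reads came from pools of yeast-expressed, GST-fused human transcription factors on glutathione beads, barcoded with DNA and mixed with that sample, which were incubated with 200 nmole of a random double-stranded 16-mer DNA library in Tris/NaCl/DTT/glycerol buffer at room temperature for 30 min. After washing, the pools were crosslinked with 0.1% formaldehyde, proximity-ligated with BsaI/T4 ligase for 1 h at 37 °C, PCR-amplified and sequenced on an Illumina NextSeq500.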
# ETV5 = ETV5 (Homo sapiens, UniProt P41161 1-510); details: protein: recombinant; tags: N-terminal GST; dsDNA, one strand shown
# Outline: as §1
# HSF1 = HSF1 (Homo sapiens, UniProt Q00613 1-529); details: protein: recombinant; tags: N-terminal GST; chain copies: 3; dsDNA, one strand shown
# Outline: as §1
# SPIC = molecular target: T2, SPIC (Homo sapiens, UniProt Q8N5J4 1-248); details: protein: recombinant; tags: N-terminal GST; dsDNA, one strand shown
# T2 sequence: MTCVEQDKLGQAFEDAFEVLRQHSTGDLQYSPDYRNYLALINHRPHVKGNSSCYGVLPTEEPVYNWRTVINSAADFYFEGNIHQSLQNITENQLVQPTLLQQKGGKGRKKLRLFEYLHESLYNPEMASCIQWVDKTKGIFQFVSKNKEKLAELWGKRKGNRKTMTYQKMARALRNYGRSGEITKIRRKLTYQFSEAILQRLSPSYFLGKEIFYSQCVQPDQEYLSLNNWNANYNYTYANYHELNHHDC
# Outline: as §1
# ELF4 = ELF4 (Homo sapiens, UniProt Q99607 1-663); details: protein: recombinant; tags: N-terminal GST; dsDNA, one strand shown
# Outline: as §1
# ELK4 = molecular target: T3, ELK4 (Homo sapiens, UniProt P28324-2 1-405); details: protein: recombinant; tags: N-terminal GST; dsDNA, one strand shown
# T3 sequence: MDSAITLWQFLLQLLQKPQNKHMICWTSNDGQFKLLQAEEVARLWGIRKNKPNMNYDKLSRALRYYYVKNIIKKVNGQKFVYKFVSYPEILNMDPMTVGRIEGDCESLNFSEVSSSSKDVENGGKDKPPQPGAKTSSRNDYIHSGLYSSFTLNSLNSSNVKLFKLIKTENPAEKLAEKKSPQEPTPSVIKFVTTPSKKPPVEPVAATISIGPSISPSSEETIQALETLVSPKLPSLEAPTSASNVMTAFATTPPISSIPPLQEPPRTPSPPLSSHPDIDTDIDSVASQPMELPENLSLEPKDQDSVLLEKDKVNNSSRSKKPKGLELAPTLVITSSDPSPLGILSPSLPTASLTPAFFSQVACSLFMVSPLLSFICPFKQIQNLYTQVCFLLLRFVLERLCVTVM
# Outline: as §1
# ETV2 = molecular target: T4, ETV2 (Homo sapiens, UniProt O00321 1-342); details: protein: recombinant; tags: N-terminal GST; dsDNA, one strand shown
# T4 sequence: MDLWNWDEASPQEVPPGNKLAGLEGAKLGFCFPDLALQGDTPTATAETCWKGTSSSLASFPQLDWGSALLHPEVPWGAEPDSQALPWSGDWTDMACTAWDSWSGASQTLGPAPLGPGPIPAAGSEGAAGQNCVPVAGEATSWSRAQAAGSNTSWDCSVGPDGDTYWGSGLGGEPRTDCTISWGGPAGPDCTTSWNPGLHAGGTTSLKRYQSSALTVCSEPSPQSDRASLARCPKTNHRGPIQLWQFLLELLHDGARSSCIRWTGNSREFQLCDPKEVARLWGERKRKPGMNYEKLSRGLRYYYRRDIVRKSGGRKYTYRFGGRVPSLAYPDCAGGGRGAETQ
# Outline: as §1
# ELF3 = molecular target: T5, ELF3 (Homo sapiens, UniProt P78545 1-371); details: protein: recombinant; tags: N-terminal GST; dsDNA, one strand shown
# T5 sequence: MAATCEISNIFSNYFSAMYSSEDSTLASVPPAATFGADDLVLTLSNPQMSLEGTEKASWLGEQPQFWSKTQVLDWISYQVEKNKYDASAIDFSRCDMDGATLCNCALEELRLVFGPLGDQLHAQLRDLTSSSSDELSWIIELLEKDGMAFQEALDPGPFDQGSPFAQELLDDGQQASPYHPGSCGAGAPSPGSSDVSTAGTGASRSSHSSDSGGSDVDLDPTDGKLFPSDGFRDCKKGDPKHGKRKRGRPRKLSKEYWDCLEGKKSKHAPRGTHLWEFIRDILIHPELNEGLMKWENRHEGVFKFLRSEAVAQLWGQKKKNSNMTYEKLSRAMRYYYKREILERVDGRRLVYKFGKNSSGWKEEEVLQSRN
# Outline: as §1
# CRX = CRX (Homo sapiens, UniProt O43186 1-299); details: protein: recombinant; tags: N-terminal GST; dsDNA, one strand shown
# Outline: as §1
# ETV1 = ETV1 (Homo sapiens, UniProt P50549 1-477); details: protein: recombinant; tags: N-terminal GST; dsDNA, one strand shown
# Outline: as §1
# ERF = molecular target: T6, ERF (Homo sapiens, UniProt P50548 1-548); details: protein: recombinant; tags: N-terminal GST; dsDNA, one strand shown
# T6 sequence: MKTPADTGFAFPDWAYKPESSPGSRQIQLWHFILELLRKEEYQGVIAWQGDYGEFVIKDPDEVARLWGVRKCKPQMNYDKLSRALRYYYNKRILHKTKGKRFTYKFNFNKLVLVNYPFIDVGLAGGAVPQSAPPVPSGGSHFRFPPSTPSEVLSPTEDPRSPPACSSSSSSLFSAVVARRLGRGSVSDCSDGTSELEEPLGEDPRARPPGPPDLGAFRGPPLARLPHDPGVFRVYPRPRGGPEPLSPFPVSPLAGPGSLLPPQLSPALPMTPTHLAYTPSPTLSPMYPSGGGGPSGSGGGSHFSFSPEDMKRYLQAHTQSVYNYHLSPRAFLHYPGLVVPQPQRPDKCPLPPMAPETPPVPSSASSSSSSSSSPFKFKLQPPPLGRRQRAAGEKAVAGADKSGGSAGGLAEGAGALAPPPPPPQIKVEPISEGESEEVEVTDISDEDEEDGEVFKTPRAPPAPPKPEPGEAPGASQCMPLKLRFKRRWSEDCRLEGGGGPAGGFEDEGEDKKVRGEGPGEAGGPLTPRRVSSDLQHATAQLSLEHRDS
# Outline: as §1
# ETV3L = molecular target: T7, ETV3L (Homo sapiens, UniProt Q6ZN32 1-361); details: protein: recombinant; tags: N-terminal GST; dsDNA, one strand shown
# T7 sequence: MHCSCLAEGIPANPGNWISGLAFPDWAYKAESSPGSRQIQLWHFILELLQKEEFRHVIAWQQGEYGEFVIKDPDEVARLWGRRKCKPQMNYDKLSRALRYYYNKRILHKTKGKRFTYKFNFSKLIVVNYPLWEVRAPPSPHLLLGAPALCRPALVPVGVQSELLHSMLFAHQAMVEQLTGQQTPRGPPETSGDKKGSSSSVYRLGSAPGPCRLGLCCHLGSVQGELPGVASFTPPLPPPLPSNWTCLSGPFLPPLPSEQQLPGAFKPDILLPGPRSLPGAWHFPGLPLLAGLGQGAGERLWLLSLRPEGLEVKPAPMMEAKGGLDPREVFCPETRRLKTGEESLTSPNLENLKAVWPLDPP
# Outline: as §1
# ETS2 = molecular target: T8, ETS2 (Homo sapiens, UniProt P15036 1-469); details: protein: recombinant; tags: N-terminal GST; dsDNA, one strand shown
# T8 sequence: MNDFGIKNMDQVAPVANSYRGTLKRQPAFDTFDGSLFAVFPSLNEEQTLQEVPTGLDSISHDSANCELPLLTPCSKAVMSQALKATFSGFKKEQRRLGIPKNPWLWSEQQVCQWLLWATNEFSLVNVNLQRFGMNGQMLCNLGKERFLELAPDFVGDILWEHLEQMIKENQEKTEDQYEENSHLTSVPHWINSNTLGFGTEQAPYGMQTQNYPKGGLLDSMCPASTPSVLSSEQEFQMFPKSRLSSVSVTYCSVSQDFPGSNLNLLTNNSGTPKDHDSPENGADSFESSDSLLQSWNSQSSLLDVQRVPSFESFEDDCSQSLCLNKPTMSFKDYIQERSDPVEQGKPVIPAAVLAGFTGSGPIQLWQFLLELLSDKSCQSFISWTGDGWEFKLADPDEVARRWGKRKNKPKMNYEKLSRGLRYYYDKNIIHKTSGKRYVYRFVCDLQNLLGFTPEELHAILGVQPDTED
# Outline: as §1
# SPDEF = molecular target: T9, SPDEF (Homo sapiens, UniProt O95238 1-335); details: protein: recombinant; tags: N-terminal GST; dsDNA, one strand shown
# T9 sequence: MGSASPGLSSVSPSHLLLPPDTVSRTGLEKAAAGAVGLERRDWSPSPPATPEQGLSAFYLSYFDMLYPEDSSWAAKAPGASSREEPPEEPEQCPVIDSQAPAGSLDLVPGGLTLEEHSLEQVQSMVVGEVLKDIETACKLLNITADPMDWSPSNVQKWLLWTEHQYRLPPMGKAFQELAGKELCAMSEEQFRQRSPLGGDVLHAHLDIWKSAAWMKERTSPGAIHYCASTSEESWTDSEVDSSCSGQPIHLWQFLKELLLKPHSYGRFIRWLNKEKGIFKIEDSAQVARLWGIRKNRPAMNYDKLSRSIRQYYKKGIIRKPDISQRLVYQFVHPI
# Outline: as §1
# ETV7 = molecular target: T10, ETV7 (Homo sapiens, UniProt Q9Y603 1-341); details: protein: recombinant; tags: N-terminal GST; dsDNA, one strand shown
# T10 sequence: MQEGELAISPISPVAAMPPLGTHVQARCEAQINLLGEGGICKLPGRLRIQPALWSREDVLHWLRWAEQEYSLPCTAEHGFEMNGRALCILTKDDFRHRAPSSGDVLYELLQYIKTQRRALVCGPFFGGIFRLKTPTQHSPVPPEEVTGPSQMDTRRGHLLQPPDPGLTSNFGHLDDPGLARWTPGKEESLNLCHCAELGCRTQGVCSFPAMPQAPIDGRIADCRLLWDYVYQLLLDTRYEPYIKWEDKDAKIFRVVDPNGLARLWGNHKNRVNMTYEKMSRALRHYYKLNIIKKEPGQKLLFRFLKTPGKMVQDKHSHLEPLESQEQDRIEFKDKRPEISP
# Outline: as §1
# ELF5 = molecular target: T11, ELF5 (Homo sapiens, UniProt Q9UKW6-2 1-255); details: protein: recombinant; tags: N-terminal GST; dsDNA, one strand shown
# T11 sequence: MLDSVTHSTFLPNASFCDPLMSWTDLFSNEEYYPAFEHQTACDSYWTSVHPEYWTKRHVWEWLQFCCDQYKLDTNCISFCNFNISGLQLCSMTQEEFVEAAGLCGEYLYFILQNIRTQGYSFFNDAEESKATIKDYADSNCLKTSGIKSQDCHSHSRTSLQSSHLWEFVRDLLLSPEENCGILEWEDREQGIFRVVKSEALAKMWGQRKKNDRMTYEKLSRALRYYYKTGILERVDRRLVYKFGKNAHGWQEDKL
# Outline: as §1
# ETV3 = molecular target: T12, ETV3 (Homo sapiens, UniProt P41162-2 1-143); details: protein: recombinant; tags: N-terminal GST; dsDNA, one strand shown
# T12 sequence: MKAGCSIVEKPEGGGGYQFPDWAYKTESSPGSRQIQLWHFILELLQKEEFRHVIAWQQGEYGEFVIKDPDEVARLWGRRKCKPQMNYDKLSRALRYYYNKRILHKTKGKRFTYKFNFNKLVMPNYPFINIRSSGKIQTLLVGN
# Outline: as §1
# ETV6 = ETV6 (Homo sapiens, UniProt P41212 1-452); details: protein: recombinant; tags: N-terminal GST; dsDNA, one strand shown
# Outline: as §1
# Sequence of ETV1 (P50549 whole entry): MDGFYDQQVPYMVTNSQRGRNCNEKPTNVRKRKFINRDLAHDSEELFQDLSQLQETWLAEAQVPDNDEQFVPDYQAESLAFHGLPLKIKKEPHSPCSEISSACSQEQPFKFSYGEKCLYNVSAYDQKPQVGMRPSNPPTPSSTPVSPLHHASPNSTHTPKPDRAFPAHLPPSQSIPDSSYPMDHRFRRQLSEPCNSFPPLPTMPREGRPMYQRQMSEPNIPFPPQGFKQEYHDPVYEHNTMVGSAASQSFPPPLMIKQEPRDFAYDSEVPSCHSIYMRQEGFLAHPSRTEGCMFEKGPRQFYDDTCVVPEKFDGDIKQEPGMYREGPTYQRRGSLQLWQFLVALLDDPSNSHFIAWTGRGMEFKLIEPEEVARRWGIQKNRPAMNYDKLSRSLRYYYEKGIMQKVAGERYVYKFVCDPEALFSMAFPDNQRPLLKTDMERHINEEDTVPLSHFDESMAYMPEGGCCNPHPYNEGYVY
# Sequence of CRX (O43186 whole entry): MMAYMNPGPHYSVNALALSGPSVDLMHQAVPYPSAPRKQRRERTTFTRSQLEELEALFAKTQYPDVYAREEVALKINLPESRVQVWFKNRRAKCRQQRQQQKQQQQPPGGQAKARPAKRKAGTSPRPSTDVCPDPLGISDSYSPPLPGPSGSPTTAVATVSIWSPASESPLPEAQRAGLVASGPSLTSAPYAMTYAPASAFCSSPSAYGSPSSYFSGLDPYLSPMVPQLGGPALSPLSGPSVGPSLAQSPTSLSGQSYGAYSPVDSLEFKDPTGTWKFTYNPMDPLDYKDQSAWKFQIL
# Sequence of ETV6 (P41212 whole entry): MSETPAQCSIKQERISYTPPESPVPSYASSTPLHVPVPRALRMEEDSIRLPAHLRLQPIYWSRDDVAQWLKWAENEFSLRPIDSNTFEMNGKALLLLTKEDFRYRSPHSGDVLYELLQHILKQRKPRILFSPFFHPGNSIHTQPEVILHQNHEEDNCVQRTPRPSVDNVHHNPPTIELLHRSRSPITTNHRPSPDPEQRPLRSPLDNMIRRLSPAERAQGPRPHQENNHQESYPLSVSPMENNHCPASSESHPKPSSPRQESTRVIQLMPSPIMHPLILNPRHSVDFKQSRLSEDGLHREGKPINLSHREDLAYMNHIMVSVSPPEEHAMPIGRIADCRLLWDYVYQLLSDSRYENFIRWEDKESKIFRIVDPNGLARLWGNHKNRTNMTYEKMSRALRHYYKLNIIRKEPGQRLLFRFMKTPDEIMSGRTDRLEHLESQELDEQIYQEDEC
# Sequence of HSF1 (Q00613 whole entry): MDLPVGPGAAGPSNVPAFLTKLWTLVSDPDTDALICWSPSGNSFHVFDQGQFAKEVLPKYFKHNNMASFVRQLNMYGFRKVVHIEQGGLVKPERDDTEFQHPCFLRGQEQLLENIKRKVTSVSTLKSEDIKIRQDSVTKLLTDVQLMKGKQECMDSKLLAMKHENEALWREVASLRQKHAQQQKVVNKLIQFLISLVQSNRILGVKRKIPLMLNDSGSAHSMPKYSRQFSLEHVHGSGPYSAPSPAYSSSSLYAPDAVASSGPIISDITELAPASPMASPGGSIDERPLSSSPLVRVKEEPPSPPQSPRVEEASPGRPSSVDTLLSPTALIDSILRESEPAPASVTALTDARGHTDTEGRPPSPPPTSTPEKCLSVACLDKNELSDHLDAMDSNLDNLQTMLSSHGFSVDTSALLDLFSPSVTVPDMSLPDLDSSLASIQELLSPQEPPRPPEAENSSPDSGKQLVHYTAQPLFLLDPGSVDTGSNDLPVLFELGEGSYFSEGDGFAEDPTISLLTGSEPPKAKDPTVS
# Sequence of ETV5 (P41161 whole entry): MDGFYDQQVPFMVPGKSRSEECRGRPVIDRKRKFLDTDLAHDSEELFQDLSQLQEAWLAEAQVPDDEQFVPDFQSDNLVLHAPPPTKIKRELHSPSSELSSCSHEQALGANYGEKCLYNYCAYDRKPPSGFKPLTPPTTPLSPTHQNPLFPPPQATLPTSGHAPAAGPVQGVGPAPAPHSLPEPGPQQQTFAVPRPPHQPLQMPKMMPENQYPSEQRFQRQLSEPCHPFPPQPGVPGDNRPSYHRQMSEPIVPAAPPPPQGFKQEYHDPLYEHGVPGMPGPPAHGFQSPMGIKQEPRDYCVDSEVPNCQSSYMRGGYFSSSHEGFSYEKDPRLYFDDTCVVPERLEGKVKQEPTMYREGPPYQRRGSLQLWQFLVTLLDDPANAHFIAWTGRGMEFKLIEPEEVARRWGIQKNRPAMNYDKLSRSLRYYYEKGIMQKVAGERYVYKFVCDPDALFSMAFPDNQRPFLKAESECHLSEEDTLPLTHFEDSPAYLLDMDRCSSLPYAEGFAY
# Sequence of ELF4 (Q99607 whole entry): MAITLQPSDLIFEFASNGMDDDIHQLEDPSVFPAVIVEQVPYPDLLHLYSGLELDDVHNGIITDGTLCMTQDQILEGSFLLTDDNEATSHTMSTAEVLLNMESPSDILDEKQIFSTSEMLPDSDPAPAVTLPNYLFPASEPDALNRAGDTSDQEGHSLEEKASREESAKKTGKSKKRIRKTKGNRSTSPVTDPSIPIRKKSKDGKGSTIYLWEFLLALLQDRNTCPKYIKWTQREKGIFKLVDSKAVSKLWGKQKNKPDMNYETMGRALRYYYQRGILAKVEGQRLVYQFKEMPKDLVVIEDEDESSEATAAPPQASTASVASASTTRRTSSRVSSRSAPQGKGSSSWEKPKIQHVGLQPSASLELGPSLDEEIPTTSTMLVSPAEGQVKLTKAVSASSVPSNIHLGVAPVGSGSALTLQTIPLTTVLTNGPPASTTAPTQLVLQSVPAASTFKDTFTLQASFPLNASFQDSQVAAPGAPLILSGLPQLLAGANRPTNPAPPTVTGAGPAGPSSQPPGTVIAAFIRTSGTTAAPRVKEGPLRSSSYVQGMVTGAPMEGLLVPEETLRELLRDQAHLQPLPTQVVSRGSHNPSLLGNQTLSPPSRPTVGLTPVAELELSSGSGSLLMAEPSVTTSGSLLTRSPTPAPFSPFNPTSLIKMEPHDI
sequence,measurement,setting,value
TTTTAT,binding signal,FEV,"1.32 fold enrichment (6-mer frequency, TF over GST control)"
same,binding signal,ETV5,"1.26 fold enrichment (6-mer frequency, TF over GST control)"
same,binding signal,HSF1,"1.46 fold enrichment (6-mer frequency, TF over GST control)"
same,binding signal,SPIC,"1.39 fold enrichment (6-mer frequency, TF over GST control)"
same,binding signal,ELF4,"1.4 fold enrichment (6-mer frequency, TF over GST control)"
same,binding signal,ELK4,"1.26 fold enrichment (6-mer frequency, TF over GST control)"
same,binding signal,ETV2,"1.36 fold enrichment (6-mer frequency, TF over GST control)"
same,binding signal,ELF3,"1.32 fold enrichment (6-mer frequency, TF over GST control)"
same,binding signal,CRX,"1.77 fold enrichment (6-mer frequency, TF over GST control)"
same,binding signal,ETV1,"1.3 fold enrichment (6-mer frequency, TF over GST control)"
same,binding signal,ERF,"1.17 fold enrichment (6-mer frequency, TF over GST control)"
same,binding signal,ETV3L,"1.39 fold enrichment (6-mer frequency, TF over GST control)"
same,binding signal,ETS2,"1.23 fold enrichment (6-mer frequency, TF over GST control)"
same,binding signal,SPDEF,"1.22 fold enrichment (6-mer frequency, TF over GST control)"
same,binding signal,ETV7,"1.34 fold enrichment (6-mer frequency, TF over GST control)"
same,binding signal,ELF5,"1.3 fold enrichment (6-mer frequency, TF over GST control)"
same,binding signal,ETV3,"1.45 fold enrichment (6-mer frequency, TF over GST control)"
same,binding signal,ETV6,"1.36 fold enrichment (6-mer frequency, TF over GST control)"
